A short description of test [1]: binders of probe aFSTL3 on microarray, primary screen, stem cell growth factor project, biochemical, small-molecule microarray, fluorescence 635/667 (AID 1064).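 Also: measures binding of the biotinylated anti-FSTL3 antibody to printed compounds.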 The note with it: higher = more signal.
Test [2] is described as follows: binders from COS7 lysate, DM2A8 probe, primary screen, torsin A project, cell lysate, small-molecule microarray, fluorescence 635/667 (AID 1065). The note with it: higher = more signal, COS7 lysate expressing mutant human TOR1A.
Test [3] is described as follows: binders of probe aFGF2 on microarray, primary screen, stem cell growth factor project, biochemical, small-molecule microarray, fluorescence 635/667 (AID 1067).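 Also: measures binding of biotinylated aFGF2 protein to printed compounds on slides; z-score merges feature fluorescence and signal-to-noise across triplicate slides.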 The note with it: higher = more signal.
Test [4] can be described thus: binders of probe aFGF10 on microarray, primary screen, stem cell growth factor project, biochemical, small-molecule microarray, fluorescence 635/667 (AID 1071).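 Also: score merges 667 nm spot intensity and signal to noise from triplicate slides.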 The note with it: higher = more signal.
In test [5] the target is Neurogenic locus notch homolog protein 2 (Homo sapiens) (UniProt Q04721). As to the kind of experiment: Notch2 binders on small-molecule microarrays, primary screen, biochemical, small-molecule microarray, 635 nm fluorescence, stem cell growth factors (AID 1073). As to conditions: Notch2 binding, higher = more signal.
In test [6] the target is Pro-neuregulin-1, membrane-bound isoform (Homo sapiens) (UniProt Q02297). As to the kind of experiment: NRG1 binders on small-molecule microarrays, primary screen, psychiatric disease protein project, biochemical, small-molecule microarray, fluorescence 635/667 (AID 1075).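 Also: score combines 667 nm spot fluorescence with signal to noise.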 The note with it: NRG1 binding, 635 nm fluorescence, higher = more signal.
Test [7] has as its system Neuregulin-1 EGF-like domain. As to the kind of experiment: binders of neuregulin-1 EGF-like domain, primary screen, biochemical, small-molecule microarray, 635 nm fluorescence (AID 1081).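 Also: binding of the protein to compounds printed on small-molecule microarray slides.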 As to conditions: small-molecule microarray binding, higher = more signal.
The nature of test [8]: FRG1 promoter luciferase signal modulators, primary screen, FRG1 inhibition for FSHD, cell-based, C2C12 myotubes, firefly/Renilla luciferase, luminescence (AID 1084). The note with it: higher = more signal, called active from +8 up or from −8 down.
The nature of test [9]: binders of probe aFST on microarray, primary screen, stem cell growth factor project, biochemical, small-molecule microarray, fluorescence 635/667 (AID 1086).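 Also: score merges 667 nm fluorescence with signal-to-noise of each printed compound spot.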 The note with it: higher = more signal.
Test [10] in a line: binders of probe aHhip on microarray, primary screen, stem cell growth factor project, biochemical, small-molecule microarray, fluorescence 635/667 (AID 1087).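 Also: score merges spot fluorescence at 667nm with spot signal to noise ratio.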 The note with it: higher = more signal.
Test [11] relates to PRMT1 (protein arginine N-methyltransferase 1). Nature of the test: PRMT1 binders on small-molecule microarrays, primary screen, biochemical, small-molecule microarray, 635 nm fluorescence (AID 1088).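 Also: binding of Prmt1 protein to compounds spotted on small-molecule microarray slides.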 As to conditions: small-molecule microarray binding, higher = more signal.
Test [12] is described as follows: yeast growth modulation, basal conditions, primary screen, YJM789 clinical isolate, OD600, 24 h (AID 1089).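 Also: growth of clinical yeast isolate S. cerevisiae YJM 789 seeded 1000 cells per well; test concentration not given here.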 As to conditions: S. cerevisiae YJM789 growth, higher = more signal, called active from +8 up or from −8 down.
The nature of test [13]: fission yeast growth modulation, primary screen, strain 972, OD600, 24 h, no modulator (AID 1090).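 Also: basal condition with compound alone and no growth modifier present; test concentration not given here.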 As to conditions: S. pombe 972 growth, higher = more signal, called active from +8 up or from −8 down.
Test [14] in a line: S. cerevisiae growth modulation with rapamycin, primary screen, strain BY4716, OD600, 96 h (AID 1091). Also: test concentration not given here. The note with it: higher = more signal, called active from +8 up or from −8 down.
The target in test [15] is Torsin-1A-interacting protein 2 (Homo sapiens) (UniProt Q8NFQ8). Nature of the test: LULL1 binders on small-molecule microarray, primary screen, cell lysate, human LULL1 lysate, 635/667 nm fluorescence (AID 1092).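 Also: score merges per-feature 667 nm fluorescence with signal-to-noise.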 As to conditions: hLULL1 lysate binding, 635 nm fluorescence, higher = more signal.
Test [16] can be described thus: E. coli growth modulation, two-sided OD650, primary screen, E. coli filamentation project, strain DRC41, 24 h (AID 1093).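 Also: MC1000 strain lacking acrAB efflux and sulA so SOS filamentation is blocked; test concentration not given here.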 The note with it: OD650, 24 h, higher = more signal, called active from +8 up or from −8 down.
Test [17] in a line: small-molecule microarray binders of probe aLefty2, primary screen, biochemical, biotinylated probe, 635/667 nm fluorescence (AID 1094).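 Also: score merges spot fluorescence near 667 nm with spot signal-to-noise ratio.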 The note with it: higher = more signal.
The test system of test [18] is Noggin (protein binding on small-molecule microarray). Nature of the test: Noggin binders on small-molecule microarray, primary screen, biochemical, 635/667 nm fluorescence (AID 1095).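 Also: score merges 667 nm feature fluorescence with signal to noise over triplicate slides.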 As to conditions: 635 nm fluorescence, higher = more signal.
The target of test [19] is Neurogenic locus notch homolog protein 3 (Homo sapiens) (UniProt Q9UM47). As to the kind of experiment: NOTCH3 binders on small-molecule microarray, primary screen, biochemical, 635/667 nm fluorescence (AID 1096). The note with it: NOTCH3 binding, 635 nm fluorescence, higher = more signal.
Test [20] can be described thus: small-molecule microarray binders of probe aEGFR, primary screen, biochemical, biotinylated probe, 635/667 nm fluorescence (AID 1097).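 Also: probe is a biotinylated anti-EGFR antibody binding compounds printed on slides; score combines fluorescence near 667 nm and signal to noise of each spot.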 As to conditions: higher = more signal.

The source made the active and inactive calls.

Neurogenic locus notch homolog protein 2 (Homo sapiens), sequence (Q04721 whole entry, looked up, canonical isoform): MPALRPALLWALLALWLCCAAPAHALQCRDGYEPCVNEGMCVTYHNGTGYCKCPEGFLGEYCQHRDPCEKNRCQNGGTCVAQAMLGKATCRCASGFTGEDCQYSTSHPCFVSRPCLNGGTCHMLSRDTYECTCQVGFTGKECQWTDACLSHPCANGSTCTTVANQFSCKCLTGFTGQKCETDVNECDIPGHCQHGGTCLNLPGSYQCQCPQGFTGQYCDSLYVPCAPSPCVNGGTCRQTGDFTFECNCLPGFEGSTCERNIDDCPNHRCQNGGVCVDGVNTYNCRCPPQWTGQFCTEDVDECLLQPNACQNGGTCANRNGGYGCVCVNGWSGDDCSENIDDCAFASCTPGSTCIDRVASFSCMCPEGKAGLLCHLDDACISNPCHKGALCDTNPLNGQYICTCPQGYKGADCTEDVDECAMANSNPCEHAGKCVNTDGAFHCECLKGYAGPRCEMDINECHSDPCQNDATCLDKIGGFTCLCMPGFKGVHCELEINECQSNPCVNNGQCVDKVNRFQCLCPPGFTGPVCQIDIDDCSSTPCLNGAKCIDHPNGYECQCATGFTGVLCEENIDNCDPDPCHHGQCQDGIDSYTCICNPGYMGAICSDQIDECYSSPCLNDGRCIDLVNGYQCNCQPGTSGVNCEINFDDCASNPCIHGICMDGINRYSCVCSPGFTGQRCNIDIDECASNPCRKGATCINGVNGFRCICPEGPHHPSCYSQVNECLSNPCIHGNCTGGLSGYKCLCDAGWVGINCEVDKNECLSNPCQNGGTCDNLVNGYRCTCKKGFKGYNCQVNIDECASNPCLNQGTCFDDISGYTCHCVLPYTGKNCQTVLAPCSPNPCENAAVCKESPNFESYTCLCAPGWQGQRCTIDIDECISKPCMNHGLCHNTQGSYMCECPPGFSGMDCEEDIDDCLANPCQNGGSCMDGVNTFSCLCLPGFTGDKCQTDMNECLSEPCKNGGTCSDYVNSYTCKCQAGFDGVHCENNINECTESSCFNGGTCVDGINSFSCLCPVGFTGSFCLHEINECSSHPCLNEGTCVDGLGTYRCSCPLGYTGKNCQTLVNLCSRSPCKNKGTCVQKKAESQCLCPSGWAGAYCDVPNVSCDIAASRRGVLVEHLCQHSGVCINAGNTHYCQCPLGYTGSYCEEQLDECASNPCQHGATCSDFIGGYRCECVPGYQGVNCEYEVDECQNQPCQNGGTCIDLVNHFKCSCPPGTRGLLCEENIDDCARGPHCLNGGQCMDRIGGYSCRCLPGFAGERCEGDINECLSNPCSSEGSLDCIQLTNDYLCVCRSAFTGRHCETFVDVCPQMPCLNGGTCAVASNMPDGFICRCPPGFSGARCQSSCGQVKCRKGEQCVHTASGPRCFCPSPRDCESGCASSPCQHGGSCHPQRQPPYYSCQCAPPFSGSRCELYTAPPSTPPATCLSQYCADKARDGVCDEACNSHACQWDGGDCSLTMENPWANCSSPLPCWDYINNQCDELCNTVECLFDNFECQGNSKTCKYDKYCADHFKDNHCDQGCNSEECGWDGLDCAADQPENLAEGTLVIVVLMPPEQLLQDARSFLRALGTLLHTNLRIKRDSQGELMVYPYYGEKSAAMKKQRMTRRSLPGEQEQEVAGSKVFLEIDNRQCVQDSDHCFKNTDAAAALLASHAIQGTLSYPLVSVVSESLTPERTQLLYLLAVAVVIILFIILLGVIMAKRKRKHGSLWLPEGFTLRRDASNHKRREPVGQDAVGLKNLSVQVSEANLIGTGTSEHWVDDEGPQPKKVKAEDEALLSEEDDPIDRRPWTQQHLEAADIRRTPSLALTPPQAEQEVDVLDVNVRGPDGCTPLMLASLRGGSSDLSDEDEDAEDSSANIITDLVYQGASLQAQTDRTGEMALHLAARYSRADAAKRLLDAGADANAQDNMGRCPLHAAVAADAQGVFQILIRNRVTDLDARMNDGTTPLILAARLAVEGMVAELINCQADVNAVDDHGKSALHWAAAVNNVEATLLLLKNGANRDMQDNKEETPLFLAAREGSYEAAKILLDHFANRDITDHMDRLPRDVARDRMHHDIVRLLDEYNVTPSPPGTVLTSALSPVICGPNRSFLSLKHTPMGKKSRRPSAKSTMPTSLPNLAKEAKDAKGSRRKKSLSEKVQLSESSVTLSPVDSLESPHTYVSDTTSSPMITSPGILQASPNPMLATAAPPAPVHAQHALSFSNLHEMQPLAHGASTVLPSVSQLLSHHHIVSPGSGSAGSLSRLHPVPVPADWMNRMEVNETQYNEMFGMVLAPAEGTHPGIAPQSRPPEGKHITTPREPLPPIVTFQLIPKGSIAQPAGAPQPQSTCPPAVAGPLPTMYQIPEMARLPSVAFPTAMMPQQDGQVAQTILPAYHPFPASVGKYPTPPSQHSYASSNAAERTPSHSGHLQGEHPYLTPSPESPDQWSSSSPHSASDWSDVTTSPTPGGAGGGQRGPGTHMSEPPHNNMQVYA
Torsin-1A-interacting protein 2 (Homo sapiens), sequence (Q8NFQ8 whole entry, looked up): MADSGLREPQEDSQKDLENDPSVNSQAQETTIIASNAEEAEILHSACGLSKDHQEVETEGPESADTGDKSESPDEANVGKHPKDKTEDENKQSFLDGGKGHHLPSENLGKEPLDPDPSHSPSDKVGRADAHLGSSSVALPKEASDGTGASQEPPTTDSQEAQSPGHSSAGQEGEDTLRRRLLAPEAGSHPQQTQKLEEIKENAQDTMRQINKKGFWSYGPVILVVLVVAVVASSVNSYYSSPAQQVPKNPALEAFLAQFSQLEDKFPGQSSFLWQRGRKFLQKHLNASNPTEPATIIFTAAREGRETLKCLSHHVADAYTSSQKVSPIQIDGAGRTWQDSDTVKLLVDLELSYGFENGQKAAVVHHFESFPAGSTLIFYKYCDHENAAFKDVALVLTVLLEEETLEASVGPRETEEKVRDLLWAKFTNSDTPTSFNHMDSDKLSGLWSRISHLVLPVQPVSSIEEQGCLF
Pro-neuregulin-1, membrane-bound isoform (Homo sapiens), sequence (Q02297 whole entry, looked up, the tested form may be a part, canonical isoform): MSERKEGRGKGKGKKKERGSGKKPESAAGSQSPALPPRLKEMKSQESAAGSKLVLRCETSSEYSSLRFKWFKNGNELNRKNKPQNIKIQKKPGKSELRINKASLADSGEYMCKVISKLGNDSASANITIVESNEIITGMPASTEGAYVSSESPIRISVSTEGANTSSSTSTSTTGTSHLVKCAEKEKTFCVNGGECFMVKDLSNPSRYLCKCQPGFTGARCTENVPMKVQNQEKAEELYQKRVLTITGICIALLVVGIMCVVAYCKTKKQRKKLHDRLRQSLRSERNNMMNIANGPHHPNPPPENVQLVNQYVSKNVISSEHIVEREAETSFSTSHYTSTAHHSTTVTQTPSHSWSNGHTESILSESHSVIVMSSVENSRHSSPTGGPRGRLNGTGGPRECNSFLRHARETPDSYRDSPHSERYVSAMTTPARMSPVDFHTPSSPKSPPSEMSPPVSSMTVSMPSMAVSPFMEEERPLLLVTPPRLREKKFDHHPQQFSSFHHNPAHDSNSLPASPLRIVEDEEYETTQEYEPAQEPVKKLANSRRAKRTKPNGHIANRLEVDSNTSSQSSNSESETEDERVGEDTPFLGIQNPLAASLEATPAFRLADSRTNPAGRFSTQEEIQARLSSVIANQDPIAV

Turning to `O=C1NC(=O)C2C1C=CC(C(O)c1cccs1)N2Nc1ccccn1` (stereo not given), the composite z-score is 0.151 in [1]; -0.133 in test [2]; 0.0094 in [3]; 0.692 in [4]; 1.14 in test [5]; 0.689 in test [6]. Besides, the composite z-score in test [7] was 0.877; in test [9], 0.282; in [10], -0.188; in test [11], 0.394; in [15], 1.12; in test [17] it was 0.305. Also, the figures for the composite z-score in test [18], in [19] and in test [20] were 0.0671, 0.242 and 0.119, respectively. Also, the z-score in [8] is 0.304 (inactive); in test [12], 0.378 (inactive); in test [13], -0.31 (inactive); in test [14] it was 0.206 (inactive); in test [16] it was -0.248 (inactive).
For `CCOC(=O)N1C(c2ccc(OCCCO)cc2)=NC(C(=O)OC)N1C(=O)OCC` (stereo not given), the composite z-score in [1] is -0.243; in test [2] it was 0.0754; in [3] it was 0.0794; in test [4] it was 0.683; in [5] it was 1.17; in test [6] it was 1.39. In addition, the composite z-score in [7] is 1.14; in [9] it was 0.424; in [10], -0.347; in test [11], 1.54; in test [15], 3.21; in test [17], 0.174. In addition, the composite z-score in test [18] was 1.42; in test [19], 1.09; in test [20], -0.0325. Besides, the z-score in test [8] is 1.37 (inactive); in test [12], -0.925 (inactive); in test [13], -0.265 (inactive); in test [14], -1.32 (inactive); in [16], 1.2 (inactive).
For `CCOC(=O)C[C@H]1[C@H](OC(=O)c2cc3ccccc3oc2=O)[C@@H](NC(=O)c2ccc3ccccc3c2)c2cc(OCCCO)ccc2N1C(=O)c1ccccc1`, the composite z-score in [1] was -0.444; in test [2] it was -0.183; in test [3] it was 0.0087; in test [4] it was 0.973; in test [5], 0.525; in [6], -0.0064. The composite z-score in [7] was 1.13; in test [9], 0.623; in test [10], -0.0994; in test [11], 1.13; in test [15], 1.6; in test [17], -0.139. Besides, the figures for the composite z-score in test [18], in test [19] and in test [20] were 0.798, 0.983 and -0.0829, respectively. Besides, the z-score in test [8] is 0.0705 (inactive); in test [12] it was -0.087 (inactive); in [13], -1.05 (inactive); in test [14] it was 0.41 (inactive); in test [16] it was 1.06 (inactive).
Regarding `COC(=O)[C@@]1(Cc2ccc(OC)cc2)[C@H]2c3cc(C(=O)N4CCCC4)n(CCN4CCOCC4)c3C[C@H]2CN1C(=O)c1ccccc1`, the composite z-score in [1] is 2.56; in [2], 0.553; in test [3] it was 1.01; in test [4] it was 1.47; in test [5], 1.59; in test [6] it was 2.23. Moreover, the composite z-score was found to be 1.37 in test [7]; 2.71 in test [9]; 3.48 in test [10]; 0.57 in test [11]; 3.66 in test [15]; 1.73 in test [17]. Besides, the composite z-score was 0.398 in test [18], 0.937 in [19] and 1.23 in test [20]. For the same compound, the z-score in test [8] was 0.877 (inactive); in [12] it was -0.674 (inactive); in test [13], 1.15 (inactive); in [14], -1.32 (inactive); in [16] it was -0.22 (inactive).
Turning to `O=C1C2C=CC(C(O)C3CC=CCC3)N(n3cnnc3)C2C(=O)N1Cc1ccccc1` (stereo not given), the composite z-score is 0.61 in [1]; 0.43 in test [2]; -0.158 in [3]; -1.03 in [4]; -1.23 in test [5]; 0.998 in [6]. The composite z-score in test [7] was 0.518; in [9], -0.354; in [10], 0.12; in test [11], 1.07; in test [15], 1.09; in [17] it was -0.223. Also, the composite z-score in test [18] was -1.05; in [19], -0.686; in [20], -0.314. For the same compound, the z-score is 0.37 (inactive) in test [8]; -0.504 (inactive) in [12]; 0.196 (inactive) in test [13]; 0.0633 (inactive) in [14]; -1.09 (inactive) in test [16].

The values are drawn from PubChem BioAssay.
